Assay outcomes (PubChem)
ATXN2 expr inh = Primary qHTS for Inhibitors of ATXN expression; HEK-293 ATXN2-luciferase reporter, luminescence, 24 h; Potency, µM (highest dose often 57 µM), most hits filed as inhibitors; 360,000 compounds, 0.72% hits; also: nearly all actives have a fitted effect of over 55% in size
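ATXN2-luciferase reporter cells (luciferase flanked by upstream and downstream ATXN2 gene portions) were treated 24 h at 37 °C with compounds at up to 57 uM. SteadyGlo luminescence gave expression; GF-AFC fluorescence gave viability.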
USP2a block = qHTS Assay for Inhibitors of Ubiquitin-specific Protease USP2a Using CHOP2 as the Reporter; Ubiquitin carboxyl-terminal hydrolase 2 (Homo sapiens), O75604; USP2 core, Ub-CHOP2 coupled fluorogenic reporter, 485/531; Potency, µM (doses to about 38.3 µM), usual class: inhibitors; 330,000 compounds, 0.01% hits; AID 463254, 2010
Target sequence (O75604 whole entry, looked up): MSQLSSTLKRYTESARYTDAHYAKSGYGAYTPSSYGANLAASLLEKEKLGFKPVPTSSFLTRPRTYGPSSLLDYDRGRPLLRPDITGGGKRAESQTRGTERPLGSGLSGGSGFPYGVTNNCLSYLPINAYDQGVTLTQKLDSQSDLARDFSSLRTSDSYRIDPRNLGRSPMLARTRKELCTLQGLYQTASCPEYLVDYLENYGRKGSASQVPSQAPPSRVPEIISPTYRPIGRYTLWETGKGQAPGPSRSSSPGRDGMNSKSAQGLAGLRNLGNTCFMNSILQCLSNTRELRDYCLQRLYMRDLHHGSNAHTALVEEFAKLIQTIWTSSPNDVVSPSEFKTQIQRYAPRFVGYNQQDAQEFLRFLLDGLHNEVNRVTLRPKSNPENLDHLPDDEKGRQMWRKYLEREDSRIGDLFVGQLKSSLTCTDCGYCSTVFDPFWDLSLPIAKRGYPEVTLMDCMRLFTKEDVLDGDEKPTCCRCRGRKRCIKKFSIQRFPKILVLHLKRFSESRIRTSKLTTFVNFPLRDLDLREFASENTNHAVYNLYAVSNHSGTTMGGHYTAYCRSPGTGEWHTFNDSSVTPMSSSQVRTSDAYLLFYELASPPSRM
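USP2 core (10nM final) preincubated 30min RT with compound in 20mM Tris-HCl pH 8.0, 2mM CaCl2, 2mM beta-mercaptoethanol, 0.05% CHAPS; 25nM Ub-CHOP2 plus 25nM reporter substrate added, fluorescence (Ex485/Em531) read after 60min.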
S2 tox = Viability Counterscreen for Primary qHTS for Inhibitors of ATXN expression; Potency, µM (top dose mostly 56.7 µM), usual class: cytotoxic; 400,000 compounds, 0.49% hits; S2 cells (HEK-293 line with an ATXN2-luciferase reporter) viability, CellTiter-Fluor protease fluorescence, 24 h; also: nearly all actives have a fitted effect of over 40% in size
IL1B secr inh = qHTS for Inhibitors of Inflammasome Signaling: IL-1-beta AlphaLISA Primary Screen | 360,000 compounds, 4.7% hits | THP-1 LPS/ATP IL-1B secretion, AlphaLISA, 16 h; stronger effect = lower value | activity change, % at 57.5 µM; in the data active = activity change below about -50%; inconclusive = mostly about -30% to -49%
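THP-1 cells pretreated 1 hr with compounds (up to 57.5 uM final), then stimulated with LPS (250 ng/mL final) plus ATP (1.25 mM final); secreted IL-1B measured by AlphaLISA after 16 hr, decreased signal indicating inhibition.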
USP1 inh = Inhibitors of USP1/UAF1: Primary Screen; Ubiquitin carboxyl-terminal hydrolase 1 (Homo sapiens), O94782; recombinant USP1/UAF1, Ub-Rhodamine cleavage fluorescence; Potency, µM (highest dose often 57.1 µM), actives largely listed as inhibitors; 390,000 compounds, 0.23% hits; also: nearly all actives have a fitted effect of over 60% in size
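High-throughput fluorogenic screen: 1nM USP1/UAF1 complex, Ub-Rho substrate 150nM final, 50mM HEPES pH 7.8 with 0.5mM EDTA, 0.1 mg/ml BSA, 1mM TCEP and 0.01% Tween-20.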
Each line names hits and unclear results; the compound was inactive in the other large screens. Hits are enriched below; roughly 4.8% of the tested compounds scored in any of these assays. Unless noted, calls follow the shape of the dose curve; as a rule, active = well fitted curve in the direction sought with a large enough effect; inconclusive = small, poorly fitted or top-dose-only effect, or another doubt; inactive = no such curve, though single readings can be large; an effect the other way counts as inactive or inconclusive.

CCOC(=O)C(=O)Nc1nccs1	none (no result: ATXN2 expr inh)
CCOc1ccc(N=c2scc(-c3ccccc3)n2CCO)cc1	IL1B secr inh -65.6
O=C(O)CCCN1C(=O)/C(=C/C=C/c2ccco2)SC1=S	USP2a block inconclusive, S2 tox inconclusive, IL1B secr inh inconclusive
COc1cc(OC)c(OC)cc1CN1CCC(n2cc(C(=O)N3CCCCC3)nn2)CC1	none (no result: ATXN2 expr inh, USP2a block, IL1B secr inh, USP1 inh)
CCC(=O)OCC(=O)[C@@]1(OC(=O)CC)[C@H](C)C[C@@H]2[C@H]3CCC4=CC(=O)C=C[C@]4(C)[C@]3(Cl)[C@@H](O)C[C@@]21C	none (no result: ATXN2 expr inh, USP2a block, IL1B secr inh, USP1 inh)
COC(=O)[C@]1(Cc2ccccc2)N[C@H](CN(C)C(=O)Nc2ccccc2)[C@@H]2C(=O)N(Cc3ccccc3)C(=O)[C@@H]21	none
O=C(O)c1ccc(Nc2nc(-c3ccccc3)nc3ccccc23)cc1	S2 tox inconclusive, USP1 inh inconclusive (no result: ATXN2 expr inh)
CCOC(=O)c1cccc(NC(=O)c2cn(-c3cccc(OC)c3)c(=O)c3ccccc23)c1	none (no result: ATXN2 expr inh, USP2a block, S2 tox, IL1B secr inh)
CN(C)c1cc(Cl)c2nonc2c1N	USP1 inh 31.6µM
CSCCC(NC(=O)c1ccc(Cl)c([N+](=O)[O-])c1)C(=O)N1CCN(C/C=C/c2ccccc2)CC1 (centres undefined)	ATXN2 expr inh inconclusive, S2 tox inconclusive, IL1B secr inh -103.3
COc1ccc(/C=C/C(=O)NC(=S)NCC2CCCO2)cc1 (centres undefined)	none
COc1ccc(C(=O)/C=C/Nc2cccc(C)n2)cc1OC	IL1B secr inh -59.5
CC(C)(C)c1ccc(CC(=O)N2CCC2(C)C(=O)NS(=O)(=O)c2ccccc2)cc1 (centres undefined)	IL1B secr inh -74 (no result: USP2a block, USP1 inh)
Cc1ccc(NC(=O)c2nc(S(=O)(=O)Cc3ccccc3)ncc2Cl)cc1	ATXN2 expr inh inconclusive, S2 tox inconclusive, IL1B secr inh -103
COc1c(C)cc(Br)cc1C(=O)Nc1ccc(Cc2ccncc2)cc1	ATXN2 expr inh inconclusive, IL1B secr inh -79
CCOc1ccc(C(=O)Nc2ccc(Cc3ccncc3)cc2)cc1Br	ATXN2 expr inh inconclusive, IL1B secr inh -89
CCOc1ccc(OCC)c(NC(=O)c2cnc3c(-c4ccccc4)c(C)nn3c2C)c1	none (no result: ATXN2 expr inh, USP2a block, S2 tox, IL1B secr inh)
COc1cc([C@H]2Oc3cc([C@H]4Oc5cc(O)cc(O)c5C(=O)[C@H]4O)ccc3O[C@H]2CO)ccc1O	none (no result: USP2a block, S2 tox, IL1B secr inh, USP1 inh)
Cn1c(=O)n(C)c2cc(N3CCCC3)c(NC(=O)Nc3ccccc3)cc21	none (no result: USP2a block, IL1B secr inh)
O=C(NCc1ccc(Cl)cc1)C1CCN(S(=O)(=O)c2ccc(F)cc2)CC1	S2 tox inconclusive, IL1B secr inh -63.8
O=C(NCCN1CCNC1=O)c1ccc2sc([C@H]3C[C@H](O)[C@@H](CO)O3)nc2c1	IL1B secr inh -86.2 (no result: USP2a block, USP1 inh)
CC(C)[C@H](NS(=O)(=O)c1ccccc1)C(=O)OCC(=O)N1N=C(c2ccc(Cl)cc2)CC1c1ccco1 (some centres undefined)	IL1B secr inh -72
CC(C)(C)n1nnnc1C(c1cc2cc3c(cc2[nH]c1=O)OCCO3)N1CCSCC1 (centres undefined)	S2 tox inconclusive, IL1B secr inh -51
Cc1cc(C)n(CCc2nc(-c3ccc(C(C)(C)C)cc3)cs2)n1	IL1B secr inh -51
Cn1c2ccccc2c(=O)c2ccc(C#CC3(O)CCCCC3)cc21	IL1B secr inh -54
O=C(Nc1nccs1)c1ccc(S(=O)(=O)NCc2cccs2)cc1	IL1B secr inh -75.8
CCCCOc1c(Cl)cc(CNC(C)(C)CO)cc1OCC	S2 tox inconclusive
CC[C@@H](C)[C@H](CN[C@H](CNC)C(C)C)NC[C@@H](C)c1ccc(CC(C)C)cc1	ATXN2 expr inh 28µM (no result: S2 tox)
O=C(NCc1ccco1)c1ccc(COc2cccc3ccccc23)cc1	IL1B secr inh -60
Cc1cc(C)c(S(=O)(=O)Cc2ccccc2)c(Cl)n1	none
CCc1nc2ccc(C(=O)NCc3ccc(OC)cc3)cn2c1N(C)C(=O)Cc1ccccc1	none (no result: USP2a block, USP1 inh)
CCOC1=C2[C@H](c3ccc(CC)cc3)N(S(=O)(=O)c3ccc(C)cc3)C[C@H]2C(C#N)(C#N)C(C#N)(C#N)C1	IL1B secr inh -75.7 (no result: USP2a block, USP1 inh)
C[n+]1c(-c2ccccc2)cc2c(=Cc3ccc([N+](=O)[O-])cc3)c3ccccc3n21	ATXN2 expr inh inconclusive, S2 tox inconclusive, IL1B secr inh -98, USP1 inh 3.5µM (no result: USP2a block)
O=C(Nc1ccc([N+](=O)[O-])cc1)N1CCc2ccccc2C1	IL1B secr inh -90
CC[C@@H](C)[C@@H]1CN([C@@H](C)CN2CCC[C@H]2CN2C(N)=NC[C@@H]2Cc2ccccc2)C(=N)N1CCc1ccc(Cl)c(Cl)c1	none
COc1ccccc1NC(=O)c1ccc([N+](=O)[O-])o1	IL1B secr inh -83.0 (no result: USP2a block)
N#C/C(=N\Nc1cccc(Cl)c1)C(=O)c1ccccc1	S2 tox inconclusive
COc1ccccc1CN(C)CC(=O)Nc1cccc2ccccc12	IL1B secr inh -60, USP1 inh inconclusive
CCCCNC(=O)c1ccc2nc(CC)c(N(CCC(C)C)CCN(C)C)n2c1	none (no result: USP2a block, USP1 inh)
C/C=C(\C)CN1CCC(Oc2ccc(C(=O)NCc3ccccn3)cc2)CC1	none
N#Cc1c(SCc2ccccc2)sc(C(=O)c2ccccc2)c1N	none
CCOC(=S)SCC(=O)Nc1nc(-c2ccc(Br)cc2)cs1	ATXN2 expr inh inconclusive, S2 tox inconclusive, IL1B secr inh -100
CCC1C(=O)NCCN1Cc1ccc2c(c1)CN(Cc1cccn1-c1ccc(Cl)cn1)CCO2 (centres undefined)	none (no result: ATXN2 expr inh, USP2a block, IL1B secr inh, USP1 inh)
COc1ccc(-c2nc(SCC(=O)Nc3ccc4c(c3)OCCO4)c(-c3ccccc3)[nH]2)cc1	S2 tox inconclusive (no result: USP2a block, IL1B secr inh)
CC1CN(c2ccc([N+](=O)[O-])c(NCCOc3ccc(Cl)cc3)c2)CC(C)N1 (centres undefined)	none (no result: ATXN2 expr inh, S2 tox)
COC(=O)C1CCN(Cc2ccc3c(c2)CN(C(=O)c2cc4ccccc4n2C)CCO3)CC1	none (no result: ATXN2 expr inh, USP2a block, IL1B secr inh, USP1 inh)
Cc1ccc(NC(=S)Nc2ccc(OC(F)F)c(Cl)c2)cc1Cl	ATXN2 expr inh inconclusive, IL1B secr inh -92.0
CCN1CCN(Cc2ccc(NC(=O)c3ccc(C)c(NC(=O)c4ccnnc4)c3)cc2C(F)(F)F)CC1	none
O=C(CSc1nnnn1-c1ccccc1)N1CCCc2ccccc21	IL1B secr inh -55.0
CN(C)c1ccc(C=c2c3cc(O)ccc3n3c2cc(-c2ccccc2)[n+]3C)cc1	IL1B secr inh -105, USP1 inh 28µM (no result: USP2a block)
O=Cc1ccc(-c2cccc(C(=O)O)c2)o1	none
CCC1(C2CCN(Cc3c(C)[nH]c4ccccc34)CC2)NC(=O)N(Cc2ccc3c(c2)OCO3)C1=O (centres undefined)	none (no result: ATXN2 expr inh, USP2a block, IL1B secr inh, USP1 inh)
O=c1[nH]nc(Sc2ncc([N+](=O)[O-])s2)n1-c1ccc2c(c1)OCCO2	ATXN2 expr inh 12µM (no result: USP2a block, S2 tox, IL1B secr inh, USP1 inh)
